Lassa entry inh – Lassa virus entry inhibition; Lassa virus pseudotype entry inhibition, cell reporter; Potency, µM (top dose mostly 37.9 µM), for inactives: top-dose activity change, negative = inhibition, usual class: inhibitors; actives 1.2% (n = 300,000); AID 540256; calls by dose curve; tested in HEK293 cells; further: potency means the concentration at half of the fitted maximal effect; on the % scale 0 is the no-effect control and ±100 the full control effect; nearly all actives have a fitted effect of over 50% in size
Marburg entry inh – blocks Marburg virus binding to or entry into cells. Potency, µM (doses to about 37.8 µM), for inactives: at the highest dose activity change, negative = inhibition, actives largely listed as inhibitors. actives 1.8% (n = 300,000). Marburg virus pseudotyped entry inhibition, cell reporter; calls by dose curve; tested in HEK293 cells; further: potency means the concentration at half of the fitted maximal effect; on the % scale 0 is the no-effect control and ±100 the full control effect
HCV inhibitor – HCV inhibition | Huh7.5.1 HCVcc-Cre infection, luciferase reporter, 44 h | Potency, µM (series often up to 41.8 µM), inactives show top-dose activity change, negative = inhibition, usual class: inhibitors | actives 3.4% (n = 340,000); active means well fitted inhibition curve with a large enough effect; inconclusive means small, poorly fitted or top-dose-only effect, or another doubt; inactive means no such curve, though single readings can be large or run the other way; further: potency means the concentration at half of the fitted maximal effect; on the % scale 0 is the no-effect control and ±100 the full control effect
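HCVcc-Cre virus at an moi near 0.5 was added right after compound to cells cultured 4 h from seeding (1,000 cells/well). Luciferase activity was determined 44 h later, 15 min after substrate addition at RT.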
FMDV inh – antivirals against foot and mouth disease virus. FMDV antiviral cell-based qHTS. Potency, µM (titrated, usually from 57.9 µM), for the others: top-dose activity change, negative = inhibition, most hits filed as inhibitors. actives 1.2% (n = 410,000); calls by dose curve; tested in HEK293T cells; further: read-out not given here; potency means the concentration at half of the fitted maximal effect; on the % scale 0 is the no-effect control and ±100 the full control effect; nearly all actives have a fitted effect of over 45% in size
Shiga toxin inh – Shiga toxin inhibition. actives 9.2% (n = 290,000). Vero cells, Shiga toxin protein synthesis inhibition reporter. inhibition, % at 38.7 µM. AID 2315; in the data active means inhibition mostly above about 28%, no sharp cut-off; inactive means mostly below about 43%; further: 0% is about no effect
CHX counter – affects cycloheximide protein synthesis inhibition readout, counter-screen | cell reporter, cycloheximide protein synthesis inhibition counterscreen | AID 2314 | max response, % | actives 12% (n = 300,000); in the data active means max response mostly above about 13%, no sharp cut-off; inactive means mostly below about 14%; further: read at 38.3 µM for the half of the compounds with a filed dose; 0% is about no effect
Active calls of the source: *; ? = inconclusive; . = no result given; [ ] = remark or other dose. Hits are enriched below; roughly 13% of the tested compounds scored in any of these assays.

SMILES	Lassa entry inh	Marburg entry inh	HCV inhibitor	FMDV inh	Shiga toxin inh	CHX counter
CCCCOc1ccc(S(=O)(=O)Nc2cccnc2)cc1	-13.4%	?	10µM*	.	-8.9	13.0
Cc1cc(C)n2nc(CCc3ccccc3)nc2n1	-13.1%	?	14.5%	26.5%	-1.9	10.5
O=C(COC(=O)CSc1ccc([N+](=O)[O-])cc1)NCc1ccco1	?	?	0.9%	2.5%	.	.
COc1ccc(-c2nc(C#N)c(NCC3CCCO3)o2)cc1OC (centres undefined)	0.6%	-0.6%	?	34.8%	10.5	22.7*
O=C(CC(c1cccs1)S(=O)(=O)c1ccccc1)c1ccc(F)cc1 (centres undefined)	-6.9%	0.0%	36.1%	-20.4%	33.1*	51.9*
CC(C)(C)NC(=O)CN1CCCN(C(=O)c2cccc(S(=O)(=O)N3CCc4ccccc43)c2)CC1	.	.	-13.1%	-7.4%	.	.
c1ccc(-c2cnc(-c3ccccn3)nn2)cc1	.	.	0.501µM*	26.6%	.	.
O=C(CSc1nnc2ccccn12)NNC(=O)c1ccc([N+](=O)[O-])cc1	.	.	15.5%	-5.0%	-6.1	-2.6
CCCN1CCN(CCCNC(=S)Nc2ccc3nc(N4CCN(CC)CC4)cc(C)c3c2)CC1	.	.	?	2.6%	-5.5	-2.2
Cc1nnc(NC(=O)CSc2nc3ccccc3[nH]2)s1	6.5%[46.1 µM]	18.8%[46.1 µM]	6.1%	-10.1%	9.2	16.0*
CCOC(=O)c1cc(-c2ccccc2)sc1NC(=O)c1ccc(OC)c(OC)c1	-17.6%	2.1%	?	-27.0%	-11.8	-2.2
O=C(CN1C(=O)COc2ccc(S(=O)(=O)NC3CCCC3)cc21)Nc1ccc(F)c(Cl)c1	?	.	.	-11.7%	.	.
COc1ccc(-c2csc(N(CCCN(C)C)C(=O)c3ccccc3Cl)n2)cc1	?	5.62µM*	?	20.2%	.	.
CS(=O)(=O)Nc1ccc(N2CCN(c3ccc(C(F)(F)F)cn3)CC2)nc1	4.9%	-21.5%	11.2µM*	?	-10.4	-2.1
O=C1C=CC(=O)N1Cc1ccncc1	9.5%	?	18.2%	-14.4%	.	.
Cc1cc(C)c(C(=O)COC(=O)c2ccc([N+](=O)[O-])o2)cc1C	0.6%	2.2%[46.1 µM]	-9.0%	-9.9%	-1.7	9.5
Cc1cccc(NC(=O)/C(C#N)=C/c2ccco2)c1	?	.	.	45.5%	.	.
CN(CCOc1ccccc1)C(=O)CNC(=O)c1ccc(C(C)(C)C)cc1	.	.	-13.8%	6.9%	.	.
O=[N+]([O-])c1cc([N+](=O)[O-])c2cc3ccccc3nc2c1	?	?	?	28.2µM*	3.2	-2.2
O=C(CCc1c[nH]c2ccccc12)NCc1cccc(Cl)c1	-18.7%[46.1 µM]	14.7%[46.1 µM]	-24.0%	-4.9%	2.4	-3.9
CCOc1cc(C2C(C(=O)c3ccccc3)=C(C(=O)OC)Nc3nnnn32)ccc1O (centres undefined)	-25.0%	-2.2%	6.2%	-0.7%	32.8	22.8*
CCc1nc2c(sc3nc4c(cc32)COC(C)(C)C4)c(=O)n1Cc1ccco1	?	?	?	?	26.2	13.6
O=C(O/N=C1\CCCc2ccccc21)C1CC1	-0.6%	1.4%	?	-17.9%	-8.1	-1.4
C=CCNc1ncnc2c1cnn2-c1ccc(Cl)cc1	6.9%	?	-17.7%	0.4%	51.8*	33.2*
O=C(c1ccc(Cl)nc1)N1CCC(Cc2ccccc2)CC1	-18.9%	-0.1%[46.1 µM]	-0.7%	-21.8%	-7.8	-3.9
SMILES	Lassa entry inh	Marburg entry inh	HCV inhibitor	FMDV inh	Shiga toxin inh	CHX counter
O=C(Nc1ccc2c(c1)OCO2)C1CCCN(S(=O)(=O)Cc2ccccc2)C1 (centres undefined)	9.8%	12.7%	-0.6%	-16.2%	-5.9	1.4
Oc1[nH]c2ccccc2c1/C=N/c1nccs1	-2.6%	?	?	33.8%	50.7	28.3*
CCN1CCN(c2cc(C)c3cc(NC(=S)NCCCN4CCc5ccccc5C4)ccc3n2)CC1	-24.0%	12.6µM*	8.91µM*	1.0%	27.3	-11.0
O=S(=O)(c1ccc2ccccc2c1)N1CCC(c2nc(-c3ccncc3)no2)CC1	-12.9%	?	8.91µM*	?	-1.4	-2.1
COc1ccc(CCC(=O)N2c3ccccc3N=C(c3ccc4c(c3)OCO4)C2C(=O)NCc2ccccc2)cc1 (centres undefined)	.	.	.	22.9%	.	.
COc1ccc(C2(C)NC(=O)N(CC(=O)Nc3ccc(-c4nc5ccc(C)cc5s4)cc3)C2=O)cc1 (centres undefined)	?	?	?	5.4%	111.9*	64.2*
COc1cc2ccccc2cc1C(=O)Nc1ccc2oc(-c3ccc(F)cc3)nc2c1	21.8%[46.1 µM]	.	.	-13.9%	.	.

Screening data deposited in PubChem by National Center for Advancing Translational Sciences (NCATS).
